The values below come from PubChem BioAssay (EPA / NIEHS).

Results filed as inconclusive are left out. Active and inactive are the calls of the source. Rule for the calls, unless noted: active = hit-call score of the fitted dose curve at least 0.9, where 1 is the maximum; inactive = score below 0.9.

A short description of assay [1]: ACEA_ER_80hr: ACEA Biosciences xCELLigence Real-Time Cell Analysis on Estrogen Receptor Agonism for Proliferation (AID 2282667; active = hit-call score of the fitted dose curve at least 0.9, where 1 is the maximum). The conditions noted are these: T47D proliferation, impedance (xCELLigence), 80 h. The gist of the method:
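Real-time impedance growth kinetics of human T-47D breast cells read 80 h after dosing, gain-of-signal fitted relative to DMSO. Compounds: 1:4 serial series, top final concentration 100 uM, n = 2.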

Assay [2] can be described thus: APR_HepG2_CellCycleArrest_24hr: Apredica 24-hour HepG2 Assay for Cell Cycle Arrest (AID 2282905).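 Note: cell cycle arrest scored as ratio of 2N to 4N nuclear DNA content.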 Particulars: imaging, actives raise or lower the signal. The gist of the method:
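Cell cycle arrest is scored from nuclear DNA content measured by high-content imaging of Hoechst 33342-stained HepG2 cells following 24-hour treatment at ten concentrations up to 200 uM, with DMSO as baseline.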

The nature of assay [3]: APR_HepG2_NuclearSize_24hr: Apredica 24-hour HepG2 Assay for Nuclear Size (AID 2282907). The conditions noted are these: high-content imaging, actives raise or lower the signal. The essentials: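 Compounds in DMSO (final 0.5%) were added to human HepG2 hepatoma cells at ten concentrations up to 200 uM for 24 hr. Fixed nuclei were stained with Hoechst 33342, and nuclear diameter was quantified from automated images.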

Assay [4] can be described thus: APR_HepG2_MicrotubuleCSK_24hr: Apredica 24-hour HepG2 Assay for Microtubule CSK Stabilty (AID 2282909). The conditions noted are these: HepG2 microtubule cytoskeleton imaging, actives raise or lower the signal. The essentials:
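Steps: dose HepG2 for 24 h (0.39–200 uM, 0.5% DMSO); fix 30 min in 3.7% formaldehyde at room temperature; permeabilize; stain alpha-tubulin 60 min; image microtubule cytoskeleton at 20x. Signal change fitted in both directions relative to DMSO.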

Assay [5] in a line: APR_HepG2_MitoticArrest_24hr: Apredica 24-hour HepG2 Assay for Mitotic Arrest (AID 2282910). Particulars: high-content imaging, actives raise or lower the signal. The essentials: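 HepG2 human liver cells were exposed to compounds at 0.39–200 uM (10 concentrations, duplicate) in 0.5% v/v DMSO for 24 hr, then fixed and immunostained for phospho-histone H3 with Hoechst 33342. Mitotic arrest came from HCS fluorescent imaging, fitted bidirectionally against DMSO.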

A short description of assay [6]: APR_HepG2_MitoMembPot_24hr: Apredica 24-hour HepG2 Assay for Mitochondrial Membrane Potential (AID 2282911). The conditions noted are these: imaging, actives raise or lower the signal. The gist of the method:
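Mitochondrial membrane potential imaged via MitoTracker Red CMXRos (250 nM, 30 min pre-fixation) in fixed HepG2 cells with Hoechst nuclear identification. Ten concentrations 0.39–200 uM, 24 h treatment, 0.5% DMSO; CCCP as positive control.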

Assay [7] can be described thus: APR_HepG2_MitoMass_24hr: Apredica 24-hour HepG2 Assay for Mitochondrial Mass (AID 2282912). The conditions noted are these: high-content imaging, actives raise or lower the signal. The essentials: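 The liver line HepG2 was dosed in duplicate across a 0.39–200 uM series, with final DMSO held at 0.5% v/v, and harvested at 24 hr. High-content imaging measured mitochondrial dye staining.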

Assay [8] can be described thus: APR_HepG2_p53Act_24hr: Apredica 24-hour HepG2 Assay for p53 Activation (AID 2282913).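 Note: p53 protein immunofluorescence averaged per cell in HepG2 with Hoechst nuclei.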 The conditions noted are these: high-content imaging, actives raise or lower the signal. The essentials: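 Fluorescence imaging of formaldehyde-fixed HepG2 cells labelled for p53 and with Hoechst, 24 h after dosing (0.39–200 uM, duplicate wells, 0.5% v/v DMSO). Signal fitted in both directions relative to DMSO.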

Assay [9] in a line: APR_HepG2_CellCycleArrest_72hr: Apredica 72-hour HepG2 Assay for Cell Cycle Arrest (AID 2282914). The conditions noted are these: high-content imaging, actives raise or lower the signal. The essentials: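 Read-out: nuclear DNA content from Hoechst 33342 high-content imaging (20x, six fields/well) after 3.7% formaldehyde fixation, fitted bidirectionally against DMSO. Treatment was 72 h in HepG2, ten concentrations 0.39–200 uM, duplicate, 0.5% DMSO.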

The nature of assay [10]: APR_HepG2_CellLoss_24hr: Apredica 24-hour HepG2 Assay for Cell Loss (AID 2282908).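 For AC50: fit in both directions so a hit may be cell loss or gain.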 Particulars: high-content imaging. The essentials: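 Cell number is quantified by fluorescence imaging of Hoechst 33342-stained nuclei following dosing at 0.39–200 uM in 0.5% DMSO. Curves are fitted in both directions from the DMSO baseline.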

Turning to `CC=Cc1ccc(O)c(OC)c1`, the outcome in assay [1], in assay [3], in [4], in assay [5], in assay [6] and in [7] was inactive. The call in assay [8] and in assay [9] was inactive. Moreover, the AC50 in assay [2] was 105 µM (active).

In the case of `Cc1oc(-c2ccccc2)nc1CCOc1cccc2c1ccn2CCC(=O)O`, the result in assay [1], in assay [2], in assay [3], in assay [10], in assay [4] and in assay [5] was inactive. The result in [6], in [7], in [8] and in [9] was inactive.

Take `Cc1cc(NC(=O)C(=O)O)cc(C)c1Oc1ccc(O)c2c1CCC2`: the result in assay [1], in [2], in [3], in [10], in assay [4] and in assay [5] was inactive. Besides, the result in assay [6], in assay [7], in assay [8] and in [9] was inactive.

For `Oc1ccc2ccccc2c1N=Nc1ccccc1`, the AC50 was 6.47 µM (active) in [1]; 34 µM (active) in assay [10]; 27.1 µM (active) in assay [5]; 0.0816 µM (active) in [6]; 0.813 µM (active) in assay [9]. Also, the outcome in assay [2], in [3], in assay [4], in [7] and in assay [8] was inactive.

Take `CCCCN(CCCC)CCCC`: the compound was called inactive in [1], in assay [2], in assay [3], in assay [10], in [4] and in assay [5]. Besides, the outcome in [6], in assay [7], in assay [8] and in [9] was inactive.

Regarding `COC(=O)c1ccc(O)cc1`, the result in assay [1], in assay [2], in assay [3], in assay [10], in [4] and in assay [5] was inactive. For the same compound, the result in [6], in assay [7], in assay [8] and in assay [9] was inactive.

As to `Cc1cccc(C)c1O`, the outcome in assay [1], in [2], in assay [3], in assay [10], in assay [4] and in assay [5] was inactive. The compound was called inactive in assay [6], in [7], in assay [8] and in assay [9].

Turning to `COc1ccc(S(=O)(=O)N2C(=O)[C@@](c3ccccc3OC)(N3C[C@H](O)C[C@H]3C(=O)N(C)C)c3cc(Cl)ccc32)c(OC)c1`, the compound was classed as inactive in [1], in assay [4], in assay [6] and in assay [9]. Further, the AC50 in assay [2] was 86.2 µM (active); in assay [3], 93.2 µM (active); in assay [10] it was 92.4 µM (active); in assay [5] it was 63 µM (active); in assay [7] it was 78.1 µM (active); in assay [8], 68.6 µM (active).

For the compound `Cc1nc(C)nc(N2C[C@@H](C)N(c3ccnc([C@@H](C)O)n3)[C@@H](C)C2)n1`, the compound was classed as inactive in assay [1], in assay [2], in assay [3], in assay [10], in assay [4] and in [5]. The compound was called inactive in assay [6], in assay [7], in [8] and in assay [9].

As to `CN[C@H]1CC[C@@H](c2ccc(Cl)c(Cl)c2)c2ccc(S(N)(=O)=O)cc21`, the outcome in [1], in assay [2], in assay [3], in assay [4], in [5] and in assay [6] was inactive. Also, the call in [7], in [8] and in [9] was inactive. Also, the AC50 in assay [10] is 15.1 µM (active).

Take `Cc1nc(-c2ccc3c(c2)CCN(CCC2CCC(NC(=O)/C=C/c4ccc(F)cc4)CC2)CC3)no1` (stereo not drawn): the compound was classed as inactive in assay [1], in [2], in [3], in [4], in [5] and in assay [6]. For the same compound, the result in assay [7], in [8] and in assay [9] was inactive.

Take `Cc1ccc(N(C)C)cc1`: the result in [1], in assay [2], in assay [3], in [10], in [4] and in assay [5] was inactive. The compound was classed as inactive in assay [6], in [7], in assay [8] and in [9].

Consider `Nc1ccccc1N`, for which the call in assay [1], in assay [3], in [4], in assay [5], in assay [6] and in assay [7] was inactive. Moreover, the AC50 in assay [2] is 15.8 µM (active); in assay [10], 12.9 µM (active); in assay [8], 32.3 µM (active); in [9] it was 5.63 µM (active).

For the compound `CCCCc1ccc2c(n1)[C@@H](c1ccc(OC)cc1C[C@H](C)C(=O)O)[C@H](C(=O)O)[C@H]2c1ccc2c(c1)OCO2`, the result in [1], in assay [2], in assay [3], in assay [10], in [4] and in assay [5] was inactive. Further, the outcome in assay [6], in assay [7], in assay [8] and in assay [9] was inactive.

Regarding `Cc1ccc(C(C)C)c(O)c1`, the compound was classed as inactive in assay [1], in assay [2], in assay [3], in assay [10], in assay [4] and in [5]. The call in assay [6], in assay [7], in assay [8] and in assay [9] was inactive.

`COc1cc(-c2nc(NC(=O)c3cc4cc(C)cc(C)c4n3CC(=O)O)sc2CCC2CCCCC2)c(OC)cc1Cl`: the result in assay [1] was inactive. The AC50 is 38.6 µM (active) in [2]; 61.4 µM (active) in assay [3]; 29.3 µM (active) in [10]; 26.5 µM (active) in assay [4]; 35.1 µM (active) in [5]; 15 µM (active) in assay [6]. Besides, the AC50 in assay [7] is 14.4 µM (active); in [8], 43.4 µM (active); in assay [9], 23.4 µM (active).

With `O=C(OCCCCCOC(=O)c1ccccc1)c1ccccc1`, the result in assay [1], in [2], in [3], in [10], in assay [4] and in assay [5] was inactive. Further, the outcome in assay [6], in [7] and in [8] was inactive. Moreover, in assay [9], the AC50 was 103 µM (active).

On to `CCCCCCCC=O`, for which the result in [1], in [2], in assay [3], in [10], in assay [4] and in assay [5] was inactive. Further, the call in assay [6], in assay [7], in [8] and in [9] was inactive.

Regarding `Clc1cc(Cl)c(Cl)cc1Cl`, the outcome in assay [1], in [2], in [3], in [10], in assay [4] and in [5] was inactive. Besides, the compound was classed as inactive in assay [6], in assay [7], in assay [8] and in assay [9].

As to `COCCOCCOC`, the outcome in assay [1], in assay [2], in [3], in assay [10], in assay [4] and in assay [5] was inactive. In addition, the compound was classed as inactive in assay [6], in assay [7], in assay [8] and in [9].

Take `O=[N+]([O-])C(CO)(CO)CO`: the outcome in assay [1], in assay [2], in assay [3], in [10], in [4] and in assay [5] was inactive. The call in assay [6], in [7], in assay [8] and in assay [9] was inactive.
